The source of these data is publication PMC7862700, “An all-to-all approach to the identification of sequence-specific readers for epigenetic DNA modifications on cytosine”.

Holding throughout (test): DAPPL (digital affinity profiling via proximity ligation, sequencing); 10 mM Tris-HCl pH 7.5, 50 mM NaCl, 1 mM DTT, 4% glycerol, room temperature, 30 min; GST-TFs on glutathione beads, 16-mer random dsDNA library, 0.1% formaldehyde crosslink after washing; high values mean tight binding
One experiment concerns the target T1, FEV (Homo sapiens, UniProt Q99581 1-238).
T1 sequence: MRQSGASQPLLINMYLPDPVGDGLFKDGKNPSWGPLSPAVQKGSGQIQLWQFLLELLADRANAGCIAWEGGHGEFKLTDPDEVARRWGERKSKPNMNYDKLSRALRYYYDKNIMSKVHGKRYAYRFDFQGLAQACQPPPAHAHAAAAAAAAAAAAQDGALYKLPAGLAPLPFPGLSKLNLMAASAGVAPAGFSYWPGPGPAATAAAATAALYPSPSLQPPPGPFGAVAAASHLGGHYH
The settings on record: protein: recombinant; tags: N-terminal GST; dsDNA, one strand shown. In a few lines:
(§1)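 A tag-only sample was pooled with DNA-barcoded human transcription factors that had been expressed in yeast as GST fusions and captured on glutathione beads. The pools were incubated for 30 min at room temperature with 200 nmole of a random double-stranded 16-mer DNA library in Tris/NaCl/DTT/glycerol buffer, then washed, crosslinked with 0.1% formaldehyde, proximity-ligated (BsaI/T4 ligase, 1 h, 37 °C), PCR-amplified and sequenced on an Illumina NextSeq500. Binding signal is each hexamer's read frequency for a factor divided by its frequency for the tag-only sample.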

The target in a further experiment is ETV5 (Homo sapiens, UniProt P41161 1-510). The settings on record: protein: recombinant; tags: N-terminal GST; dsDNA, one strand shown. A digest of the protocol:
as §1

Another experiment addresses HSF1 (Homo sapiens, UniProt Q00613 1-529). Conditions: protein: recombinant; tags: N-terminal GST; chain copies: 3; dsDNA, one strand shown. In a few lines: as §1
Another experiment deals with T2, SPIC (Homo sapiens, UniProt Q8N5J4 1-248).
T2 sequence: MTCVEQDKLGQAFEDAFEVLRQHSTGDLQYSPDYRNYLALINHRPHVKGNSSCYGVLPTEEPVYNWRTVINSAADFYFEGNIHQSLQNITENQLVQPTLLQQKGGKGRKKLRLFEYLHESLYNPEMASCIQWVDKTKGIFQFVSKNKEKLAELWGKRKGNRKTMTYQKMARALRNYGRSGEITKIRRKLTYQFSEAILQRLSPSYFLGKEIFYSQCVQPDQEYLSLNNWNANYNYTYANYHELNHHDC
Conditions: protein: recombinant; tags: N-terminal GST; dsDNA, one strand shown. A digest of the protocol:
as §1

The target of the next experiment is ELF4 (Homo sapiens, UniProt Q99607 1-663). The settings on record: protein: recombinant; tags: N-terminal GST; dsDNA, one strand shown. In a few lines:
as §1

In the next experiment the target is T3, ELK4 (Homo sapiens, UniProt P28324-2 1-405).
T3 sequence: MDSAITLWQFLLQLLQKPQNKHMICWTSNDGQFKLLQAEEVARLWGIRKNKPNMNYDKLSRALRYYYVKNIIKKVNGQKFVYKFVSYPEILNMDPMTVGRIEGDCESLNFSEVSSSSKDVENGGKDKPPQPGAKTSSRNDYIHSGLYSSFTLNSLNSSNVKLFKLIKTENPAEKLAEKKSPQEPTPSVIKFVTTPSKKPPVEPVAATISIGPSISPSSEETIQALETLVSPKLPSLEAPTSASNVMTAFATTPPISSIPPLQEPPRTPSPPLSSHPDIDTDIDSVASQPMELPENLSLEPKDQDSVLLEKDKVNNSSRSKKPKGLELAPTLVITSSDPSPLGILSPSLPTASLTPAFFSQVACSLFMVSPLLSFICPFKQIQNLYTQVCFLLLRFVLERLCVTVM
The settings on record: protein: recombinant; tags: N-terminal GST; dsDNA, one strand shown. In a few lines:
as §1

The next experiment concerns the target T4, ETV2 (Homo sapiens, UniProt O00321 1-342).
T4 sequence: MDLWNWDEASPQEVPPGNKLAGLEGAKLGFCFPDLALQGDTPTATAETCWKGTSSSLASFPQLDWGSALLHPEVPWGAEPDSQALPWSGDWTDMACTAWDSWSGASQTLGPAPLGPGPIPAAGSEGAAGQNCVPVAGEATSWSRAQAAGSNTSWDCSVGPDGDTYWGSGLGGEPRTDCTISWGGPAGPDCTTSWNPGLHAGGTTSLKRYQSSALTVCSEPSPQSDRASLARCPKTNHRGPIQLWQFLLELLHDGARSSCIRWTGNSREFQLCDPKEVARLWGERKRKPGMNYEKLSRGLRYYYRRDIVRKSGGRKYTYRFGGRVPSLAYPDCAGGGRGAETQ
Conditions: protein: recombinant; tags: N-terminal GST; dsDNA, one strand shown. A digest of the protocol:
as §1

Another experiment has as its target T5, ELF3 (Homo sapiens, UniProt P78545 1-371).
T5 sequence: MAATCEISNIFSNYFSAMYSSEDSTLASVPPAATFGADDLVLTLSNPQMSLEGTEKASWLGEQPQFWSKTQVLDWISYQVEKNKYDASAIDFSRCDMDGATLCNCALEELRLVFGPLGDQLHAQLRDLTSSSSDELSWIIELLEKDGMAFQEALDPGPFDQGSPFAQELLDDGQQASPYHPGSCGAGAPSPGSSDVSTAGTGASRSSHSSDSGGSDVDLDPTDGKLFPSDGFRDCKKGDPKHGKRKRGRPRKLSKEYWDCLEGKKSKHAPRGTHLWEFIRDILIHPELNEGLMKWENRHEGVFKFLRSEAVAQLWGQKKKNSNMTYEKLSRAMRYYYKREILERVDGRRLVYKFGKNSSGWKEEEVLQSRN
The settings on record: protein: recombinant; tags: N-terminal GST; dsDNA, one strand shown. In a few lines: as §1

Another experiment concerns the target CRX (Homo sapiens, UniProt O43186 1-299). Conditions: protein: recombinant; tags: N-terminal GST; dsDNA, one strand shown. In a few lines: as §1
The target of another experiment is ETV1 (Homo sapiens, UniProt P50549 1-477). Conditions: protein: recombinant; tags: N-terminal GST; dsDNA, one strand shown. A digest of the protocol: as §1
ETV1, sequence (P50549 whole entry): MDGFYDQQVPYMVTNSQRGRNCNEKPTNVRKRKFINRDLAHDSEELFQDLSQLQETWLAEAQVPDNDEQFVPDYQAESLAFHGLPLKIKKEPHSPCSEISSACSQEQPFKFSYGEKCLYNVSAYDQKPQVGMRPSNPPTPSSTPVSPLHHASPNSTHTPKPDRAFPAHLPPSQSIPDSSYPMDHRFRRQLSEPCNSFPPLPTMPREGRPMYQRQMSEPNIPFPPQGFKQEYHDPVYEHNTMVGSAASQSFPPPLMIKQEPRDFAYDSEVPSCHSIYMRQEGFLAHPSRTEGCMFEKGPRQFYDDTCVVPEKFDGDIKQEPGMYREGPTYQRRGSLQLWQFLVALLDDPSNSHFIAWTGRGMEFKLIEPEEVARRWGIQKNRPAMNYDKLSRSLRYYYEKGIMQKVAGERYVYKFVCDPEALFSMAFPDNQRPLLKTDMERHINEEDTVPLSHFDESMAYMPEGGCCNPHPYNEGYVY
The next experiment has as its target T6, ERF (Homo sapiens, UniProt P50548 1-548).
T6 sequence: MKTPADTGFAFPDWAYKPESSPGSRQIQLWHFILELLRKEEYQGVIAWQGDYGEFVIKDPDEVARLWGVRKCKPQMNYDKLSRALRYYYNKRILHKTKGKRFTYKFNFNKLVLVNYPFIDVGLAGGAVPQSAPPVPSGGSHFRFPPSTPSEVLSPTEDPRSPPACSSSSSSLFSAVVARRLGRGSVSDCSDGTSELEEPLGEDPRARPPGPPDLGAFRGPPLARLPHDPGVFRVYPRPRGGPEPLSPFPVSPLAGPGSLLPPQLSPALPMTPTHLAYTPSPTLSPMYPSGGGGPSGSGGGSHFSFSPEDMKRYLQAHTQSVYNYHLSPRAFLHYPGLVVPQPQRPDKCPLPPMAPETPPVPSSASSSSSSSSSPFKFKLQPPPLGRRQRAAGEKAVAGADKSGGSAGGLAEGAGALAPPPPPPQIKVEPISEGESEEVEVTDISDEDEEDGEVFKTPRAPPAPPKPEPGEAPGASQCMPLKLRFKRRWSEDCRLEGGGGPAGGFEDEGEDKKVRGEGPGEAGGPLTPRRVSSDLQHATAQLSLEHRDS
The settings on record: protein: recombinant; tags: N-terminal GST; dsDNA, one strand shown. A digest of the protocol:
as §1

In another experiment the target is T7, ETV3L (Homo sapiens, UniProt Q6ZN32 1-361).
T7 sequence: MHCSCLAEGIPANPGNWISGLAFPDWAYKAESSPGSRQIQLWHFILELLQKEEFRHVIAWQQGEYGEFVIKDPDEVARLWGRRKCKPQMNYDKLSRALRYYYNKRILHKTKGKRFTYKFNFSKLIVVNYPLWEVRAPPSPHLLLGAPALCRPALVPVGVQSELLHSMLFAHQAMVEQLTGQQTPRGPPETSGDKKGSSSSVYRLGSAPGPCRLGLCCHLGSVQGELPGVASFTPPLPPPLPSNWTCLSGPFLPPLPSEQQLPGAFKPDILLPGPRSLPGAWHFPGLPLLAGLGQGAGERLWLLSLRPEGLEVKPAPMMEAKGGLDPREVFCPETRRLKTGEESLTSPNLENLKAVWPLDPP
The settings on record: protein: recombinant; tags: N-terminal GST; dsDNA, one strand shown. In a few lines:
as §1

Another experiment deals with T8, ETS2 (Homo sapiens, UniProt P15036 1-469).
T8 sequence: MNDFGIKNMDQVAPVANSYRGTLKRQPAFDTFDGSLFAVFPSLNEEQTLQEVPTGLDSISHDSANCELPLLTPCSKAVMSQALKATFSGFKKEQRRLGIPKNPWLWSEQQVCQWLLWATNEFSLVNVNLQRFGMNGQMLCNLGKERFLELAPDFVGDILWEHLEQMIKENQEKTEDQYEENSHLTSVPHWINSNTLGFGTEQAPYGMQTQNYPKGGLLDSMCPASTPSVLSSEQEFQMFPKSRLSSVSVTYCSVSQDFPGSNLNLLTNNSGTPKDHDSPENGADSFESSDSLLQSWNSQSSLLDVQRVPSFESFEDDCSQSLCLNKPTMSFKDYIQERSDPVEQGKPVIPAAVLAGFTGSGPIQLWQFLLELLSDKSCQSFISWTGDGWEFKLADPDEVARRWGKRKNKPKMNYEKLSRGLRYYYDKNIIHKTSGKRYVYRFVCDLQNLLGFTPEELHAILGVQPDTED
Conditions: protein: recombinant; tags: N-terminal GST; dsDNA, one strand shown. In a few lines:
as §1

The target in the next experiment is T9, SPDEF (Homo sapiens, UniProt O95238 1-335).
T9 sequence: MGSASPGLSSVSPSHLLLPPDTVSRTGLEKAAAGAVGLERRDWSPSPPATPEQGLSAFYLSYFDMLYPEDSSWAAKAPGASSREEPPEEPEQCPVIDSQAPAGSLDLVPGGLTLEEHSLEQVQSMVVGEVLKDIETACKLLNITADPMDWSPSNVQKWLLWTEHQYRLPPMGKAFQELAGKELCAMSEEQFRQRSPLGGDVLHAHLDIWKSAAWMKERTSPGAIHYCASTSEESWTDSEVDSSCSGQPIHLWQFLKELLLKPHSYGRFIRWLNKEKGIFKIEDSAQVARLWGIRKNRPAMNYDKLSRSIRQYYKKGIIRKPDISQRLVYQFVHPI
Conditions: protein: recombinant; tags: N-terminal GST; dsDNA, one strand shown. A digest of the protocol: as §1

Another experiment deals with T10, ETV7 (Homo sapiens, UniProt Q9Y603 1-341).
T10 sequence: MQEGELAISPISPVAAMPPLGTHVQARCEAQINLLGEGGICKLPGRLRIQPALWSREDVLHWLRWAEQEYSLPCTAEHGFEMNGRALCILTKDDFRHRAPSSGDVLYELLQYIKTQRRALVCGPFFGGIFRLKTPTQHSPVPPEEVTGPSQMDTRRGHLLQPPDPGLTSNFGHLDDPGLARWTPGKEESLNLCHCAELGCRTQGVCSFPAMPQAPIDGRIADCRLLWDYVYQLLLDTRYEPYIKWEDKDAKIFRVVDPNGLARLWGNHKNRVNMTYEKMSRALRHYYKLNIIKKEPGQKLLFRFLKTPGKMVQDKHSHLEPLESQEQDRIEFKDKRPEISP
Conditions: protein: recombinant; tags: N-terminal GST; dsDNA, one strand shown. In a few lines: as §1

A further experiment deals with T11, ELF5 (Homo sapiens, UniProt Q9UKW6-2 1-255).
T11 sequence: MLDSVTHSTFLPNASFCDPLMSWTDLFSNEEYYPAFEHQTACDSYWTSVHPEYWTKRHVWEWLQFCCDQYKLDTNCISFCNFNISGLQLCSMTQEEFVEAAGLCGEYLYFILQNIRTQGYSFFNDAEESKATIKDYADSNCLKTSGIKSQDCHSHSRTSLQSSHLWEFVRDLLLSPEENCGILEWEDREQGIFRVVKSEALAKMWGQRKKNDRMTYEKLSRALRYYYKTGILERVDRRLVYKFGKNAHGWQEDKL
The settings on record: protein: recombinant; tags: N-terminal GST; dsDNA, one strand shown. A digest of the protocol:
as §1

For a further experiment, the target named is T12, ETV3 (Homo sapiens, UniProt P41162-2 1-143).
T12 sequence: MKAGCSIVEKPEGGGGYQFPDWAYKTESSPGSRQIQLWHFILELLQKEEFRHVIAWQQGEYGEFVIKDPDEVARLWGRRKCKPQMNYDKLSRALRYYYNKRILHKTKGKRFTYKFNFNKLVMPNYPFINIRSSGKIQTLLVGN
The settings on record: protein: recombinant; tags: N-terminal GST; dsDNA, one strand shown. A digest of the protocol: as §1

The next experiment concerns the target ETV6 (Homo sapiens, UniProt P41212 1-452). The settings on record: protein: recombinant; tags: N-terminal GST; dsDNA, one strand shown. A digest of the protocol: as §1

ELF4, sequence (Q99607 whole entry): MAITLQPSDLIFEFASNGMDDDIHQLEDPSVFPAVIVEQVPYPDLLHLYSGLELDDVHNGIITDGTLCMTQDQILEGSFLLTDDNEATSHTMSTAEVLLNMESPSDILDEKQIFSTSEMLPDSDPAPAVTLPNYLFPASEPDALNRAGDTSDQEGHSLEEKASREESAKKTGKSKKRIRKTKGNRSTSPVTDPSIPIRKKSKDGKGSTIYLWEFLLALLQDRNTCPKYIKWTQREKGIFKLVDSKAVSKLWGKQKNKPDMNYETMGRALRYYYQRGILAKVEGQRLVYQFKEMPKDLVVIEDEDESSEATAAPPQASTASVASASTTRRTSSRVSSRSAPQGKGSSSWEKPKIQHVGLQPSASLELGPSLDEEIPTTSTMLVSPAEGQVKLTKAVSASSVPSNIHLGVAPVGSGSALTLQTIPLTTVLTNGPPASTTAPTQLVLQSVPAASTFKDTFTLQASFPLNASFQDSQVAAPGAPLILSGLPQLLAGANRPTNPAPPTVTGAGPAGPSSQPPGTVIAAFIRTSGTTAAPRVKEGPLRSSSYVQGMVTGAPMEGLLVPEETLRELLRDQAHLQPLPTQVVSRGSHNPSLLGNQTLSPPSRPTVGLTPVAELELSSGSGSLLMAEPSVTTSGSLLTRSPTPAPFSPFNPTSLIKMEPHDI
ETV6, sequence (P41212 whole entry): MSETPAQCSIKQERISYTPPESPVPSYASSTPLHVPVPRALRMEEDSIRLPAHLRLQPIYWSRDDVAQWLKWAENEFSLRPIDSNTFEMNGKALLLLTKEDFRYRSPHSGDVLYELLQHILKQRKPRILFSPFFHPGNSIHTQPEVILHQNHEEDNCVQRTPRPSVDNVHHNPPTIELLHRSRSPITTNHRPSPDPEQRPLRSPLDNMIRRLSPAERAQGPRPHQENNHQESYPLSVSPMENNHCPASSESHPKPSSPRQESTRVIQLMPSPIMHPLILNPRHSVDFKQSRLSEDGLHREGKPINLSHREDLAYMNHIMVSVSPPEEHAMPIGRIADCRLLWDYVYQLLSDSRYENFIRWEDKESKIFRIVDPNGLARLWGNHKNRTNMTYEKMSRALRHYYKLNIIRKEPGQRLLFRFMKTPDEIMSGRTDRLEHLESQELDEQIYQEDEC
HSF1, sequence (Q00613 whole entry): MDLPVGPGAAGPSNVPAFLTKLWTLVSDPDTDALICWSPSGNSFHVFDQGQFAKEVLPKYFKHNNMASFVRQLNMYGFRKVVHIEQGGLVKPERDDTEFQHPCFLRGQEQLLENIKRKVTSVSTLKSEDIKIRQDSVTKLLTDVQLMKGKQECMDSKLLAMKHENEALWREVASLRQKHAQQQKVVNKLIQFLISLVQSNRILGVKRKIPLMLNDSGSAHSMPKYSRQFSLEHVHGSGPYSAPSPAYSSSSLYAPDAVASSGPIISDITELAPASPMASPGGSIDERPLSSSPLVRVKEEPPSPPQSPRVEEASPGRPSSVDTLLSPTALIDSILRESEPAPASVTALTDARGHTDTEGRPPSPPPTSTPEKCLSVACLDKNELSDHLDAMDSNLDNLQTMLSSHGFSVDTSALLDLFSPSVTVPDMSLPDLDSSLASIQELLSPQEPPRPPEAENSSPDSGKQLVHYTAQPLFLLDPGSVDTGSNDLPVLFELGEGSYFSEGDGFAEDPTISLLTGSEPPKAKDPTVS
CRX, sequence (O43186 whole entry): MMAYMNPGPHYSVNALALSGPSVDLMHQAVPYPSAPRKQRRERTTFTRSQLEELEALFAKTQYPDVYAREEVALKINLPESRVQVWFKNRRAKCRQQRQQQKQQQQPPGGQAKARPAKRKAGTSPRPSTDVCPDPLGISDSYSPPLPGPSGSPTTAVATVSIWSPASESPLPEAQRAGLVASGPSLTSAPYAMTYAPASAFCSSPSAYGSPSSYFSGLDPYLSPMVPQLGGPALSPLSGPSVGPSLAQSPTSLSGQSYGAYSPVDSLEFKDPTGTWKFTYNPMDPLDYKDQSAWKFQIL
ETV5, sequence (P41161 whole entry): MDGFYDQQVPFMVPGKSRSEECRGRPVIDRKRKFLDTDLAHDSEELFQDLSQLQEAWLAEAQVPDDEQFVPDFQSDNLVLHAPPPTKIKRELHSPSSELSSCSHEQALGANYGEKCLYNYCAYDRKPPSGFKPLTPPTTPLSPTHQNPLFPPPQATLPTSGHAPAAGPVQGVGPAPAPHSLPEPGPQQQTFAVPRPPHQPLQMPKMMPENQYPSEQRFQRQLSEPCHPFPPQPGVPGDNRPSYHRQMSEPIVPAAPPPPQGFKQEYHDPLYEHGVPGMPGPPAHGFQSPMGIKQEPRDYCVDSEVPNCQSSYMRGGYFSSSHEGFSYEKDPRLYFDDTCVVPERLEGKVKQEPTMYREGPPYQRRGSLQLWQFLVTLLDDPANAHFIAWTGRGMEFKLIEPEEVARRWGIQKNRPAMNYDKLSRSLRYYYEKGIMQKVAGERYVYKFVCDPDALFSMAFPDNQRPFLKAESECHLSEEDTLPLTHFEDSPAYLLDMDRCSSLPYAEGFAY

Turning to CCTTGA, the binding signal with FEV is 1.19 fold enrichment (6-mer frequency, TF over GST control); in the experiment with ETV5, 1.25 fold enrichment (6-mer frequency, TF over GST control); with HSF1, 1.07 fold enrichment (6-mer frequency, TF over GST control); with SPIC it was 1.27 fold enrichment (6-mer frequency, TF over GST control); with ELF4 it was 1.22 fold enrichment (6-mer frequency, TF over GST control); with ELK4, 1.22 fold enrichment (6-mer frequency, TF over GST control). The binding signal is 1.11 fold enrichment (6-mer frequency, TF over GST control) with ETV2; 1.26 fold enrichment (6-mer frequency, TF over GST control) with ELF3; 1.16 fold enrichment (6-mer frequency, TF over GST control) with CRX; 1.17 fold enrichment (6-mer frequency, TF over GST control) in the experiment with ETV1; 1.27 fold enrichment (6-mer frequency, TF over GST control) with ERF; 1.17 fold enrichment (6-mer frequency, TF over GST control) with ETV3L. The binding signal is 1.2 fold enrichment (6-mer frequency, TF over GST control) with ETS2; 1.33 fold enrichment (6-mer frequency, TF over GST control) with SPDEF; 1.14 fold enrichment (6-mer frequency, TF over GST control) with ETV7; 1.37 fold enrichment (6-mer frequency, TF over GST control) with ELF5; 1.19 fold enrichment (6-mer frequency, TF over GST control) with ETV3; 1.23 fold enrichment (6-mer frequency, TF over GST control) with ETV6.
